Experimental data from PubChem BioAssay AID493036 (Sanford-Burnham Center for Chemical Genomics, 2011).
The whole screen tested about 330,000 compounds, of which about 560 (0.17%) were called active.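 How the source made its calls: active means activation at or above 40% of the spot to cytoplasm intensity ratio, with at least 20 cells analyzed; inconclusive means wells under 20 cells, flagged as cytotoxic or low count; inactive means the rest.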 Many of the other results were omitted from the sample, so actives are more common in it than they were.

Columns and labels:
[1] = agonists of human NTR1, primary screen, imaging, U2OS cells, beta-arrestin-GFP, high content (AID 493036); conditions: NTR1-U2OS beta-arrestin-GFP spot imaging, agonist mode; measured here: cell count, cytotoxicity flag; at 20 µM;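 on activation: 0% = DMSO without peptide and 100% = 100 nM NTR1 peptide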
[2] = target: Neurotensin receptor type 1 (Homo sapiens) (UniProt P30989); test: as above; conditions: NTR1-U2OS beta-arrestin-GFP spot imaging, agonist mode; at 20 µM; stronger effect = higher value
Neurotensin receptor type 1 (Homo sapiens), sequence (P30989 whole entry, looked up): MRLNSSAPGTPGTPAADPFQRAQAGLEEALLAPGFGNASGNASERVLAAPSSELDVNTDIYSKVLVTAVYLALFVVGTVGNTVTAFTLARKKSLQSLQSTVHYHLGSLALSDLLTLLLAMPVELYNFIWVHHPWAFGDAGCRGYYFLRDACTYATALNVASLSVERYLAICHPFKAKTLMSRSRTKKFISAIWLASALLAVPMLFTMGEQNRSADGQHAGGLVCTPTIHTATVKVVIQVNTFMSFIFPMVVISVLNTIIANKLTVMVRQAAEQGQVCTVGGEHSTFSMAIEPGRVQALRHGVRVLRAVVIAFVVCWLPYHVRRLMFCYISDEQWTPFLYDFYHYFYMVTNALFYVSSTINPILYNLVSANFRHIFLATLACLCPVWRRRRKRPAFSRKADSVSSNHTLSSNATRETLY

| Compound | cell count [1] | activation [2] |
| --- | --- | --- |
| COc1ccc(CNC(=O)CNC(=O)c2sc3ccccc3c2Cl)cc1OC | 47 cells | 1.7% (inactive) |
| CN1/C(=C\C=C2\N=C(c3ccc(F)cc3)OC2=O)C(C)(C)c2ccccc21 | 59 cells | -1% (inactive) |
| CN(C)CCNC(=O)C(C(=O)c1ccccc1)n1ccccc1=O (centres undefined) | 94 cells | -1.5% (inactive) |
| CCN(CC(=O)Nc1ccc(OC)cc1)C(=O)c1ccc(=O)n(Cc2ccccc2)n1 | 54 cells | -0.5% (inactive) |
| CCOC(=O)c1cnc(SCC(=O)Nc2ccccc2C(=O)OC)nc1N | 88 cells | -1.8% (inactive) |
| Cc1ccccc1C(=O)N1CCC(C(=O)Oc2ccc(C#N)cc2)CC1 | 77 cells | 0.9% (inactive) |
| COc1ccc(OC)c(S(=O)(=O)NCCC(C)C)c1 | 90 cells | -0.7% (inactive) |
| CCCCOc1ccc(C(=O)NCC(=O)OCC(=O)c2c(N)n(C)c(=O)n(C)c2=O)cc1 | 49 cells | -0.7% (inactive) |
| COc1ccccc1-n1c(SCC(=O)Nc2cccc(C(=O)O)c2)nnc1-c1ccccc1O | 50 cells | -0.1% (inactive) |
| Cn1c(-c2ccc(C(=O)c3ccccc3)s2)nc2ccccc21 | 111 cells | -1.6% (inactive) |
| CC(C)Nc1nnc(SCC(=O)/C=C2\N(C)c3ccccc3C2(C)C)s1 | 54 cells | 0% (inactive) |
| CC(C)(C)Nc1c(-c2cccs2)nc2ccccn12 | 43 cells | 1.2% (inactive) |
| C=CCOc1ccc(/C=C2/C(=O)ON=C2C)cc1OCC | 89 cells | 2.1% (inactive) |
| CCCCOc1ccc(N(CC(=O)NC(C)C)C(=O)CCC(=O)Nc2ccccn2)cc1 | 43 cells | -1.4% (inactive) |
| CCO[C@H]1OC(C(=O)NCc2ccccc2)=C[C@@H](c2coc3ccccc3c2=O)[C@@H]1CCCO | 79 cells | 0.3% (inactive) |
| CCOc1c(N2CCCCC2)c(=O)c1=O | 32 cells | 2.2% (inactive) |
| Cc1nnc(SCC(=O)N2c3ccccc3C(C)(c3ccc(Cl)cc3)CC2(C)C)s1 (centres undefined) | 47 cells | 8.5% (inactive) |
| CC(C)(C)OC(=O)NCCCCCNC(=O)c1[nH]cnc1C(=O)Nc1nccs1 | 56 cells | 2.3% (inactive) |
| O=C(C(c1ccccc1)c1ccccc1)N1CCN(CC(O)COc2ccccc2)CC1 (centres undefined) | 88 cells | 0.6% (inactive) |
| Cc1cccc(-c2nc(Nc3ccc(O)cc3)c3ccccc3n2)c1 | 84 cells | 60.9% (active) |
| O=C(N[C@@H](Cc1ccccc1)C(=O)OCc1ccccc1)c1nc[nH]c1C(=O)NC1CCNCC1 | 66 cells | 4% (inactive) |

| Compound | cell count [1] | activation [2] |
| --- | --- | --- |
| CN1CCN(c2nc(Nc3ccc(O)cc3)nc3ccccc23)CC1 | 47 cells | 0.5% (inactive) |
| CN1/C(=C\C(=O)c2oc3ccccc3c2N)C(C)(C)c2ccccc21 | 52 cells | 45.5% (active) |
| Oc1ccc(-c2nnc(Nc3ccccc3)c3ccccc23)cc1 | 62 cells | -0.2% (inactive) |
| O=C(NCc1ccco1)c1cnn2c(C(F)(F)F)cc(-c3ccco3)nc12 | 40 cells | 8.2% (inactive) |
| OC(CN=c1sc2ccccc2n1CC(O)COc1ccccc1)COc1ccccc1 (centres undefined) | 92 cells | 58.9% (active) |
| Cc1ccc(C(=O)N/N=C\c2cc(Br)c(Br)o2)cn1 | 42 cells | 3.4% (inactive) |
| Nc1nc(Nc2ccccc2F)nc(NC2CCCCC2)c1[N+](=O)[O-] | 83 cells | 43.1% (active) |
| Cc1ccc(-n2c(SCC(=O)NCc3ccc4c(c3)OCO4)nnc2-c2cccnc2)c(C)c1 | 50 cells | -0.8% (inactive) |
| N#CC1(NC(=O)COc2ccc3oc4ccccc4c3c2)CCCCC1 | 33 cells | 0.8% (inactive) |
| COCC(C)n1c(C)cc(C(=O)CSc2cc(C)c3ccccc3n2)c1C (centres undefined) | 54 cells | 5% (inactive) |
| CCOc1ccccc1NC(=O)NC1CCCCCCC1 | 52 cells | -0.7% (inactive) |
| O=C(O)c1cccc(N=NN2CCCCCC2)c1 | 47 cells | 0.2% (inactive) |
| CC(C)C(=O)Nc1ccc2c3c(cccc13)CC2 | 56 cells | 0.6% (inactive) |
| CCCNC(=O)COc1coc(CN2CCN(Cc3ccccc3)CC2)cc1=O | 51 cells | 0.5% (inactive) |
| CCOC(=O)/C(C#N)=C/c1ccc(OCC(=O)Nc2ccccc2)c(OC)c1 | 80 cells | -4.5% (inactive) |
| COc1cc(/C=C2/C(=O)ON=C2C)ccc1OCc1ccccc1F | 36 cells | 73.4% (active) |
| COc1ccc(CC(NC(C)=O)C(=O)N2CCN(C(=O)Nc3cccc(Cl)c3)CC2)cc1OC (centres undefined) | 63 cells | -0.5% (inactive) |
| COC(=O)C1=C(NC(=O)C(C)(C)C)CCS1 | 55 cells | -0.2% (inactive) |
| CC1=CCC2C(=O)N(c3cccc(C(=O)NC(C)c4ccccc4)c3)C(=O)C2C1 (centres undefined) | 86 cells | -1.2% (inactive) |
| CC(=O)N[C@H]1[C@H]([C@H](O)[C@H](O)CO)OC(C(=O)O)=C[C@@H]1O | 69 cells | 1.8% (inactive) |
| CCn1cc(/C=C(\NC(=O)c2ccc(C)cc2)C(=O)NCCN2CCOCC2)c2ccccc21 | 75 cells | 1.6% (inactive) |

| Compound | cell count [1] | activation [2] |
| --- | --- | --- |
| Cc1cccc(-n2c(SCC(N)=O)nc3c(c2=O)C2(CCCCC2)Cc2ccccc2-3)c1 | 62 cells | 49.9% (active) |
| Clc1cccc(Cl)c1Cn1nnc(-c2cccs2)n1 | 79 cells | 4.8% (inactive) |
| O=C(N/N=C/c1ccc(Cl)cc1)c1nc2ccc([N+](=O)[O-])cc2c(=O)[nH]1 | 101 cells | -0.7% (inactive) |
| CCCCNc1c(-c2cccc(Sc3ccc(OC)cc3)c2)nc2ccccn12 | 60 cells | 42.5% (active) |
| Cc1c(NC(=O)CCC2CCCCC2)cc(C(=O)N2CCOCC2)cc1[N+](=O)[O-] | 61 cells | 1.4% (inactive) |
| COc1ccc(Cc2nnc(N/N=C/c3ccccc3O)[nH]c2=O)cc1OC | 65 cells | 0% (inactive) |
| CC1(C(=O)N/N=C/c2cc3c(cc2Br)OCO3)CC1(Br)Br (centres undefined) | 71 cells | 5.3% (inactive) |
| CCOC(=O)/C(=C\c1ccc([N+](=O)[O-])cc1)C(=O)c1cc(C(C)=O)c(Nc2ccccc2)s1 | 50 cells | 49.8% (active) |
| CCOC(=O)c1c(CN2CCOCC2)n(-c2ccccc2)c2ccc(O)cc12 | 70 cells | 2.7% (inactive) |
| CC(C)c1ccc(OCC(O)Cn2cnc3ccccc32)cc1 (centres undefined) | 46 cells | 0.1% (inactive) |
| CC1=CC=CN2C1=NC(=O)CC2(C)C(=O)N(CC(=O)NC1CCCC1)c1ccccc1C (centres undefined) | 39 cells | 1% (inactive) |
| CC(C)Oc1c(Br)cc(Br)cc1/C=N/NC(N)=S | 60 cells | 66.8% (active) |
| COc1cc(/C=C2/C(=O)ON=C2C)ccc1OCc1cccc(F)c1 | 41 cells | 5.9% (inactive) |
| [O-][n+]1onc2c1CCc1[nH]c(-c3ccccc3)nc1-2 | 66 cells | -0.8% (inactive) |
| Cc1cccc(NC(=O)C2CCCN(C(=O)NCc3ccccc3)C2)c1C (centres undefined) | 37 cells | 0.3% (inactive) |
| O=C(CCC1CCN(C(=O)c2cccc(Cl)c2F)CC1)Nc1ccccc1 | 63 cells | 0.6% (inactive) |
| CC(=O)Nc1cccc(OCC(=O)/C=C2\N(C)c3ccccc3C2(C)C)c1 | 29 cells | 0.8% (inactive) |
| O=C(CCc1ccc(S(=O)(=O)N2CCOCC2)cc1)Nc1ccc2ccccc2c1 | 90 cells | 1.8% (inactive) |
| CCCS(=O)(=O)N1CCC(C(=O)NCCc2ccc(OC)c(OC)c2)CC1 | 46 cells | -0.4% (inactive) |
| N#Cc1ncc(C(F)(F)F)cc1Oc1cccnc1 | 41 cells | -0.5% (inactive) |
| COCC(C)OC(=O)c1c(N)n(CCCN2CCOCC2)c2nc3ccccc3nc12 (centres undefined) | 68 cells | -1% (inactive) |

| Compound | cell count [1] | activation [2] |
| --- | --- | --- |
| Cc1ccc(Nc2nc(-c3ccc(O)cc3O)cs2)nc1 | 37 cells | 18.9% (inactive) |
| Cc1ccccc1OCc1nnc(SCC(=O)N2c3ccccc3Sc3ccc(Cl)cc32)o1 | 65 cells | 4.7% (inactive) |
| CC1(C)Cc2ccccc2-c2nc(CN3CCOCC3)[nH]c(=O)c21 | 89 cells | -0.1% (inactive) |
| FC(F)(F)c1cccc(-c2nc(COc3ccc(Cl)cc3Cl)no2)c1 | 40 cells | -2% (inactive) |
| Fc1ccccc1/C=C1\CCCC2=C1Nc1ncnn1C2c1ccccc1F (centres undefined) | 72 cells | 58.7% (active) |
| Cc1nn(C)c(Oc2ccccc2)c1CCNS(=O)(=O)c1ccc(F)cc1 | 76 cells | -0.4% (inactive) |
| CSc1ccc(C#N)cc1NC(=O)c1ccc(Cl)cc1 | 46 cells | 0.4% (inactive) |
| N#CCSc1nc2c(c(=O)n1Cc1ccccc1)C1(CCCC1)Cc1ccccc1-2 | 47 cells | 3.2% (inactive) |
| CCOC(=O)/C(=N\Nc1ccccc1[N+](=O)[O-])c1csc(Nc2ccccc2)n1 | 59 cells | 12.7% (inactive) |
| Cc1nc2ccc(C(=O)N/N=C/c3ccc(O)cc3)cc2[nH]1 | 50 cells | -0.6% (inactive) |
| Cc1ccc(S(=O)(=O)N2CCOCC2)cc1C(=O)OC1CCCCC1=O (centres undefined) | 30 cells | 0.7% (inactive) |
| Cc1ccc(C(=O)N/C(=C\c2cn(S(=O)(=O)N(C)C)c3ccccc23)C(=O)N2CCCC2)cc1 | 61 cells | 1.6% (inactive) |
| COc1ccc(C)cc1S(=O)(=O)Nc1cc2c3c(c1)CCC(=O)N3CCC2 | 52 cells | -1.6% (inactive) |
| O=C(O)c1cccc(NC(=O)c2cc(-c3cccc(Cl)c3)nc3ccccc23)c1 | 44 cells | 1.2% (inactive) |
| COc1cccc(/C=N/Nc2cc(C)nc(-c3ccccc3O)n2)c1O | 51 cells | 46.3% (active) |
| Nc1c(-c2ccc(F)cc2)cnc2ncnn12 | 91 cells | -0.2% (inactive) |
| CN(C(=O)c1cccc(NC(=O)C2CCN(C(=O)OC(C)(C)C)CC2)c1)C1CCC1 | 52 cells | -0.7% (inactive) |
| COC(=O)c1ccc(COC(=O)CNC(=O)c2cccc(OC)c2)o1 | 57 cells | -0.3% (inactive) |
| CC1(C)Cc2ccccc2-c2[nH]c(=S)[nH]c(=O)c21 | 53 cells | 0.3% (inactive) |
